The results in this text go back to PubChem BioAssay AID2515 (National Center for Advancing Translational Sciences (NCATS), 2010).

Records with an inconclusive call do not appear. A call without a number means that no potency is given here. Calls of active or inactive are those of the source. The call rests on the fitted dose curve; in most records, active means well fitted inhibition curve with a large enough effect; inconclusive means small, poorly fitted or top-dose-only effect; inactive means flat fitted curve, though single readings scatter.

Luciferin 4-monooxygenase (Photinus pyralis), sequence (P08659 whole entry, looked up, canonical isoform): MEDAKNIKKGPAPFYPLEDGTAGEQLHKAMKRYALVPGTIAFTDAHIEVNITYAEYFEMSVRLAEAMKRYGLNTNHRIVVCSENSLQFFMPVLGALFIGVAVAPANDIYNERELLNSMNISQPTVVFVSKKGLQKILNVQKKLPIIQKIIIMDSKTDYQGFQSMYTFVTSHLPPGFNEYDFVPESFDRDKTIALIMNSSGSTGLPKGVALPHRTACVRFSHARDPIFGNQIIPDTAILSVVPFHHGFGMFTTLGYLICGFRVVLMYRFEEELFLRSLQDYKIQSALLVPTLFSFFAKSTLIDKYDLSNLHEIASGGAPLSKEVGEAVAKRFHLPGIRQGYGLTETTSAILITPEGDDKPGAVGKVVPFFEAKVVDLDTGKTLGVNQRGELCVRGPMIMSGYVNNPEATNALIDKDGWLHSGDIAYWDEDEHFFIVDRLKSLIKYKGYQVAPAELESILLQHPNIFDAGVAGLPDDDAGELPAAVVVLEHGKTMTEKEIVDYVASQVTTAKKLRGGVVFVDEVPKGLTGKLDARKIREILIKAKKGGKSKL

The test concerns the target Luciferin 4-monooxygenase (Photinus pyralis) (UniProt P08659). Kind of test: Counterscreen Assay for Enhancers of SMN2 Splice Variant Expression: Interaction with Luciferase Reporter for Probe SAR. The settings on record: purified firefly luciferase, luminescence inhibition; series mostly up to 51 µM. An excerpt: NIH Chemical Genomics Center [NCGC] NIH Molecular Libraries Probe Production centers Network [MLPCN] MLPCN Grant: R03 MH084179-01 Assay Submitter (PI): Elliot Androphy NCGC Assay Overview: Spinal muscular atrophy (SMA) is caused by insufficient levels of the survival motor neuron protein SMN. The SMN locus on chromosome 5q13 contains two inverted copies of SMN called SMN1 and SMN2 which are 99% identical at the amino acid level. SMN1 is a fully functional protein and SMN2 skips exon 7 90% of the time. Skipping of exon 7 produces non-functional protein product. 10% of the SMN2 protein includes exon 7 and is fully functional. In the SMA disease state, mutations in the SMN1 locus are the cause of the disease state. Because only 10% of SMN2 is of the fully functional form, it is not sufficient to overcome the deficiency produced by the loss of the SMN1 product. A therapy that either increases the amount of SMN2 product made increases the inclusion of exon 7 has been proposed for the treatment of SMA. We have designed an assay to identify small molecules that can increase the amount of functional SMN2 product by appending a luciferase reporter gene after the native SMN2 gene, such that inclusion of exon 7 in the expressed product places the luciferase sequence in frame, thus generating functional luciferase enzyme. One potential source of false positives in the primary screening assay is stabilization of the reporter luciferase via direct binding. This assay attempts to identify such compounds by screening directly for luciferase activity in the absence of the cellular system.
NCGC Assay Protocol Summary: The primary screen utilizes a luciferase reporter gene assay, combining the promoter and splicing based cassettes in tandem with the major portion of the native SMN1 cDNA, and then transfected into HEK293 cells. Compounds that modulate luciferase signal presumably modulate expression of […]. In this assay, we utilize purified firefly luciferase in lieu of a cellular reporter to identify compounds interacting directly with luciferase in the primary screen. Sequence, Parameter, Value, Description (1) Reagent, 2.5 uL, Enzyme in buffer (note A) (2) Compound, 23 nL, From stock solutions (3) Time, 5 minutes, Room temp (4) Reagent#2.5 ul, Luciferase detection reagent (note B) (5) Detector, 1 sec integrate, Luminescent read on Viewlux (note C) Sigma enzyme (1 mg) considered to be MW 61,000 diluted in 357 ul assay buffer to 50 uM stock. A - Enzyme and buffer consists of 50 mM Tris-acetate pH 7.6, 10 mM Mg acetate 0.05% BSA, 0.01% Tween and 5 nM firefly luciferase B - Detection reagent = britelite plus diluted 1:10 in PBS C - Viewlux settings were 1 second integration medium sensitivity Keywords: Spinal muscular atrophy, SMA, SMN2, high throughput screening, MLSMR, MLPCN, NIH Roadmap, qHTS and NCGC
On the technique in general: Counterscreens check selectivity or assay interference.
As to `CN(C)c1ccccc1-c1csc(N2CCC(C(N)=O)CC2)n1`, the Potency result was “inactive”.
Turning to `NC(=O)C1CCN(c2nc(-c3cccnc3)cs2)CC1`, the Potency entry was “inactive”.
Consider `CN(C)C(=O)c1cccc(-c2csc(N3CCC(C(N)=O)CC3)n2)c1`, for which the Potency result is “inactive”.
With `CS(=O)(=O)c1ccccc1-c1csc(N2CCC(C(N)=O)CC2)n1` the entry was “inactive”; with `NC(=O)C1CCN(c2nc(-c3ccc4ccccc4c3)cs2)CC1`, 31.8 µM (active).
The figure for `NC(=O)C1CCN(c2nc(-c3ccccc3F)cs2)CC1` is 35.7 µM (active).
The figure for `NC(=O)C1CCN(c2nc(-c3ccc4c(c3)OCCO4)cs2)CC1` is 4.5 µM (active); for `NC(=O)C1CCN(c2nc(-c3cc4ccccc4o3)cs2)CC1` it is 31.8 µM (active); for `NC(=O)C1CCN(c2nc(-c3ccccc3N)cs2)CC1` it is “inactive”.
On to `Cc1ccc(-c2csc(N3CCC(C(N)=O)CC3)n2)cc1`, for which the Potency is 12.7 µM (active).
The figure for `Cn1ccc2cc(-c3csc(N4CCC(C(N)=O)CC4)n3)ccc21` is 10.1 µM (active); for `Cc1noc(C)c1-c1csc(N2CCC(C(N)=O)CC2)n1` it is “inactive”; for `NC(=O)C1CCN(c2nc(-c3ccc(Br)cc3)cs2)CC1` it is 40.1 µM (active).
The entry for `NC(=O)C1CCN(c2nc(-c3cccc(N)c3)cs2)CC1` is “inactive”; for `CN(C)c1cccc(-c2csc(N3CCC(C(N)=O)CC3)n2)c1` it is 12.7 µM (active); for `NC(=O)C1CCN(c2nc(-c3ccccc3C(F)(F)F)cs2)CC1` it is “inactive”.
The entry for `CS(=O)(=O)c1cccc(-c2csc(N3CCC(C(N)=O)CC3)n2)c1` is “inactive”.
Turning to `NC(=O)C1CCN(c2nc(-c3ccc(F)cc3)cs2)CC1`, the Potency is 28.4 µM (active).
